The text below walks through data of ChEMBL document CHEMBL3988442, “University of Dundee, Small-Polar-MMV Screening Library” (2021).

Out of some 48,000 compounds screened, about 13,000 (27%) showed an effect of 50% or more. The list shows a part of the results.

The test system of the assay is Wolbachia pipientis. As to the kind of experiment: Anti-Wolbachia Cell-Based Screen. As to conditions: 5 µM. On the set-up: scale not given: in the data most compounds retested in dose-response had high values. In kind it is functional.
Take `CN(C)CCN(Cc1ccsc1)C(=O)C1=NNC(=O)CC1`: the “Percent Effect” value is listed as -24.72%. Consider `Cc1ccc(N2CC[C@@]3(O)CCN(S(C)(=O)=O)C[C@H]3C2)nn1`, for which the “Percent Effect” value was -14.46%. In the case of `CCNC(=O)c1cc(OC)c2cc(F)cc(C)c2n1`, the “Percent Effect” value stood at 114.2%.

As for `Cc1cnn(C2CCCN(C(=O)Cc3ccc(-n4cccn4)cc3)C2)c1` (stereo unspecified), the “Percent Effect” value is -1.818%. The value for `Cc1nnc(CSc2n[nH]c(-c3ccccn3)n2)o1` was 3.251%. On to `Cc1nc(O)cc(CN2C[C@H](NC(=O)C3CCCC3)[C@@H](C3CC3)C2)n1`, for which the “Percent Effect” value is 0%. For `CCc1nc(C2CCCN(C(=O)c3ccc(F)cc3)C2)no1` (stereo unspecified), the “Percent Effect” value is recorded as 103.7%. In the case of `CCN(CC(=O)NC(C)C)S(=O)(=O)N1CCC(C)C1` (stereo unspecified), the “Percent Effect” value is 1.094%. For `COC(=O)c1sccc1S(=O)(=O)NCCC(O)c1ccoc1` (stereo unspecified), the “Percent Effect” value is on record as 6.712%. As to `Cc1cc(C(=O)NCC2OCCc3cn(CC4CC4)nc32)c(C)[nH]1` (stereo unspecified), the “Percent Effect” value was 99.34%. Turning to `O=C1CCCN1C1CCN(S(=O)(=O)CCOc2ccc(F)cc2)CC1`, the “Percent Effect” value was 0.4633%. As to `Cc1ncc2c(n1)CN(Cc1nnc(Cc3ccccc3)o1)CC2`, the “Percent Effect” value is on record as 5.635%.

Take `CC1=Nc2c(c(=O)[nH]n2C(C)C)C(c2ccccc2)S1` (stereo unspecified): the “Percent Effect” value is given as 3.045%.

With `CCCN1CCCn2nc(CNS(=O)(=O)c3cccc(C#N)c3)cc2C1`, the “Percent Effect” value is 3.103%. As to `CC(C)CCC(=O)N1CCC(c2nnc(CN(C)CCO)n2C)CC1`, the “Percent Effect” value is reported as -15.68%. In the case of `CCOc1ncccc1-c1cc2c(cc1C(N)=O)OCO2`, the “Percent Effect” value is recorded as 2.212%. As to `CCC(C)Oc1ccc(CNCCNC(C)=O)cc1OC` (stereo unspecified), the “Percent Effect” value was found to be 123.2%. In the case of `O=C(Cc1cccc(F)c1)N1CCc2ncnc(NC3CC3)c2CC1.O=C(O)C(F)(F)F`, the “Percent Effect” value is on record as 106%. In the case of `CCc1ccc(NC(=O)N2Cc3c(CN(C)C)nn(C)c3C2)cc1.O=C(O)C(F)(F)F`, the “Percent Effect” value is on record as -20.31%. In the case of `CNC(=O)CCc1cc(C)nc(C2CCCCN2)n1` (stereo unspecified), the “Percent Effect” value is on record as 122.2%. For `O=c1[nH]c2c(c(=O)n1C1CCCCC1)CCC2Nc1ccccc1Cl` (stereo unspecified), the “Percent Effect” value is listed as 4.437%. Consider `COC(=O)c1ccc(S(=O)(=O)NCc2cccnc2N(C)C)cc1`, for which the “Percent Effect” value is recorded as -18.83%. Take `Cc1ccc(N2CC[C@H]3C[C@H](C(=O)NCc4ccco4)O[C@@H]3C2)cc1.O=C(O)C(F)(F)F`: the “Percent Effect” value was found to be 96.02%.

As to `O=C(O)C(F)(F)F.O=C(O)C(F)(F)F.O=C(c1ccncc1)N1CC[C@@H]2[C@@H](CC1)OCCN2c1cccnc1`, the “Percent Effect” value is listed as -4.707%. The value for `CCOCCCNC(=O)c1cccn1Cc1cccnc1` was -15.39%. For `CNC(=O)CCc1cc(C2CCNCC2)nc(C)n1.Cl.Cl` the value was 115.3%; for `COc1cccc(-n2c(SCC(=O)O)nnc2-c2cn[nH]c2)c1`, 1.781%; for `CN1CCCN(C[C@@H]2CN(C(=O)CCC3CCCC3)C[C@@H]2CO)CC1`, 0.9084%. The value for `CSCC(=O)N[C@H]1CN(Cc2c(C)noc2C)C[C@@H]1C(C)C` was -1.777%. As to `CCc1ncc(C(=O)N(C)C2Cc3ccccc3C2)cn1`, the “Percent Effect” value is 0.7414%. Take `CCn1cnnc1CNC(=O)N(C)Cc1ccc(Cl)cc1Cl`: the “Percent Effect” value turned out to be -3.326%.

With `CN(CCOc1ccccc1)C(=O)Nc1cccn(C)c1=O`, the “Percent Effect” value was -7.911%. For `Cc1ocnc1C(=O)N(C)[C@@H]1CC[C@@H](n2ccnc2C)[C@@H]1O`, the “Percent Effect” value worked out at 115%. On to `Cc1ccccc1N1CCCN(C(=O)CN2C(=O)OC[C@@H]2C(C)C)CC1`, for which the “Percent Effect” value is 17.78%. Turning to `CC(OCc1ccccc1)C(=O)NC1CCN(CC(N)=O)CC1` (stereo unspecified), the “Percent Effect” value is reported as -2.8%. Consider `C[C@H](NS(C)(=O)=O)C(=O)NCc1cc(-c2ccco2)n[nH]1`, for which the “Percent Effect” value came out at 75.56%. Turning to `CNC(=O)c1n[nH]c2c1C(c1cccc3[nH]ccc13)CC(=O)N2` (stereo unspecified), the “Percent Effect” value is 8.838%.

`Cn1cnnc1C1CCCN(C(=O)c2cnc3ccccc3n2)C1` (stereo unspecified): the “Percent Effect” value was -5.928%. With `Cc1ccc(Oc2ncccc2C(=O)N(C)CC2OCCO2)c(C)c1`, the “Percent Effect” value came out at 132.9%. The value for `CC(C)c1cc(CN2CCC(N)CC2)on1` was 102.3%.

For `COc1cccc(N2CCC(N3C[C@@H](NC(C)=O)[C@H](C(C)C)C3)CC2)c1`, the “Percent Effect” value was 4.736%. For the molecule `NC(=O)C1CCN(CC(=O)NCCn2cc(Cl)cn2)CC1`, the “Percent Effect” value is -2.539%. Regarding `CC(C)(C)NC(=O)CN1CCCN(Cc2cc(C#N)ccc2F)CC1`, the “Percent Effect” value is reported as -2.969%. On to `O=C(O)C(F)(F)F.O=C(c1ccc(O)cc1)N1C[C@@H]2CCN(c3cccnc3)C[C@@H]2C1`, for which the “Percent Effect” value was 9.269%. The value for `N#Cc1cccnc1NCCNC(=O)N1CCCC(N2CCCC2)C1` (stereo unspecified) was 15.17%; that for `Cc1nonc1CN(C)CC1(O)CCCN(CCC2CCCCC2)C1=O` (stereo unspecified) was 3.713%. For `Fc1ccc(OCc2nnc([C@H]3CCN(Cc4ccccn4)C3)o2)cc1` the value was 11.6%; for `CN(C)S(=O)(=O)N1CCC(c2c(C(N)=O)sc3ccccc23)C1` (stereo unspecified), 94.67%; for `Cc1cc(CSCc2csc(CS(C)(=O)=O)n2)no1`, 97.95%. Take `O=C(CCc1cccs1)N1CCC(N2CCNC2=O)CC1`: the “Percent Effect” value is 8.278%. `O=C1CN(CCCNC(=O)Nc2ccccn2)CCN1`: the “Percent Effect” value is 3.817%.
